Laboratory results taken from PubChem BioAssay AID1159580 (chemical genetic matrix, 2015).
Screen size: about 5,500 compounds; about 2,000 (36%) were called active. About 18% were inconclusive and are not listed. No stated cut-off is given here; in the data, active means normalized growth mostly below about 0.91 (no sharp cut-off); inconclusive means no clear call, values can overlap the other calls; inactive means mostly above about 0.92. The list shows a part of the results.

Assay: chemical genetic growth profiling, strain panel (AID 1159580);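 further: tested at 20 µM; growth read once vehicle control cultures reached saturation at 30 °C; 1 = growth at the plate median or of vehicle wells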
Details: S. cerevisiae deletion strains, growth OD

Measured: normalized growth

OC[C@H]1OC([S-])[C@H](O)[C@@H](O)[C@@H]1O.[Au+] (stereo partly drawn)
inactive: locus YAL021C, strain ccr4, stronger effect = lower value 1.03 | locus YAL026C, strain drs2, stronger effect = lower value 1.03 | locus YAL030W, strain snc1, stronger effect = lower value 1.03 | locus YBL061C, strain skt5, stronger effect = lower value 1.02 | locus YBR009C, strain hhf1, stronger effect = lower value 1.02 | locus YBR023C, strain chs3, stronger effect = lower value 1.01 | locus YBR171W, strain sec66, stronger effect = lower value 1.01 | locus YBR231C, strain swc5, stronger effect = lower value 1.02 | locus YBR279W, strain paf1, stronger effect = lower value 1.01 | locus YCL011C, strain gbp2, stronger effect = lower value 1 | locus YCL016C, strain dcc1, stronger effect = lower value 1 | locus YCL069W, strain vba3, stronger effect = lower value 1.01 | locus YCR088W, strain abp1, stronger effect = lower value 1.01 | locus YDL005C, strain med2, stronger effect = lower value 1.02 | locus YDL040C, strain nat1, stronger effect = lower value 1.01 | locus YDR001C, strain nth1, stronger effect = lower value 1 | locus YDR069C, strain doa4, stronger effect = lower value 1.01 | locus YDR137W, strain rgp1, stronger effect = lower value 1.03 | locus YDR159W, strain sac3, stronger effect = lower value 1.06 | locus YDR195W, strain ref2 1.03 | locus YDR297W, strain sur2, stronger effect = lower value 1 | locus YDR334W, strain swr1, stronger effect = lower value 1.01 | locus YDR335W, strain msn5, stronger effect = lower value 1.02 | locus YDR392W, strain spt3, stronger effect = lower value 1.03 | locus YEL003W, strain gim4, stronger effect = lower value 1.01 | locus YEL037C, strain rad23, stronger effect = lower value 1.01 | locus YEL061C, strain CIN8 (second series), stronger effect = lower value 1.01 | locus YER015W, strain faa2, stronger effect = lower value 1.01 | locus YER016W, strain bim1, stronger effect = lower value 1.02 | locus YER111C, strain swi4, stronger effect = lower value 1.01 | locus YER155C, strain BEM2 (second series), stronger effect = lower value 1.05 | locus YFR010W, strain ubp6, stronger effect = lower value 1.02 | locus YGL167C, strain pmr1, stronger effect = lower value 1 | locus YGL173C, strain kem1, stronger effect = lower value 1.02 | locus YGL227W, strain vid30, stronger effect = lower value 1.01 | locus YGL240W, strain doc1, stronger effect = lower value 1.03 | locus YGL253W, strain hxk2, stronger effect = lower value 1.01 | locus YHR013C, strain ard1, stronger effect = lower value 1.02 | locus YHR027C, strain rpn1, stronger effect = lower value 0.992 | locus YHR030C, strain SLT2, stronger effect = lower value 1.05 | locus YHR079C, strain IRE1, stronger effect = lower value 1.1 | locus YHR142W, strain chs7, stronger effect = lower value 0.995 | locus YJL092W, strain hpr5, stronger effect = lower value 1.01 | locus YJL095W, strain BCK1 (second series), stronger effect = lower value 1.01 | locus YJL095W, strain BCK1, stronger effect = lower value 1.08 | locus YJL115W, strain asf1, stronger effect = lower value 1.01 | locus YJL129C, strain trk1, stronger effect = lower value 1.01 | locus YJL154C, strain vps35, stronger effect = lower value 1.01 | locus YJL164C, strain tpk1, stronger effect = lower value 1.01 | locus YJL166W, strain qcr8, stronger effect = lower value 1.02 | locus YJL187C, strain SWE1, stronger effect = lower value 1.02 | locus YJR066W, strain TOR1, stronger effect = lower value 0.998 | locus YKL160W, strain elf1, stronger effect = lower value 1 | locus YKR026C, strain gcn3, stronger effect = lower value 1.01 | locus YKR091W, strain srl3, stronger effect = lower value 1.01 | locus YLL001W, strain dnm1, stronger effect = lower value 1.01 | locus YLL026W, stronger effect = lower value 1.01 | locus YLL041C, strain sdh2, stronger effect = lower value 0.999 | locus YLR027C, strain aat2, stronger effect = lower value 1.02 | locus YLR221C, strain rsa3, stronger effect = lower value 1.01 | locus YLR258W, strain gsy2, stronger effect = lower value 1.01 | locus YLR262C, strain YPT6 (second series), stronger effect = lower value 1 | locus YLR320W, strain mms22, stronger effect = lower value 1.02 | locus YLR342W, strain FKS1, stronger effect = lower value 1.01 | locus YLR357W, strain rsc2, stronger effect = lower value 1.01 | locus YLR370C, strain arc18, stronger effect = lower value 1.01 | locus YLR384C, strain iki3, stronger effect = lower value 0.987 | locus YML120C, strain ndi1, stronger effect = lower value 1.02 | locus YMR058W, strain fet3, stronger effect = lower value 1.01 | locus YMR125W, strain sto1, stronger effect = lower value 1.02 | locus YMR129W, stronger effect = lower value 1.01 | locus YMR205C, strain PFK2, stronger effect = lower value 1.03 | locus YMR231W, strain pep5, stronger effect = lower value 1.01 | locus YNL071W, strain lat1, stronger effect = lower value 1 | locus YNL183C, strain NPR1, stronger effect = lower value 1.02 | locus YNL209W, strain ssb2, stronger effect = lower value 1 | locus YNL248C, strain rpa49, stronger effect = lower value 1.01 | locus YNL322C, strain KRE1 (second series), stronger effect = lower value 1.01 | locus YNR049C, strain mso1, stronger effect = lower value 0.997 | locus YOR001W, strain rrp6, stronger effect = lower value 1.02 | locus YOR070C, strain gyp1, stronger effect = lower value 1 | locus YOR080W, strain dia2, stronger effect = lower value 1.01 | locus YOR083W, strain WHI5, stronger effect = lower value 0.996 | locus YOR106W, strain vam3, stronger effect = lower value 1.03 | locus YOR231W, strain MKK1, stronger effect = lower value 1.09 | locus YOR265W, strain rbl2, stronger effect = lower value 1.01 | locus YOR290C, strain snf2, stronger effect = lower value 1.01 | locus YPL051W, strain arl3, stronger effect = lower value 0.994 | locus YPL078C, strain atp4, stronger effect = lower value 1.03 | locus YPL106C, strain sse1, stronger effect = lower value 1.01 | locus YPL240C, strain hsp82, stronger effect = lower value 1.01 | locus YPL256C, strain CLN2, stronger effect = lower value 1.16
active: locus YLR113W, strain HOG1, stronger effect = lower value 1.17 [resistant] | locus YOR270C, strain vph1, stronger effect = lower value 1.27 [resistant]

OCC1O[C@H](O)C(Cl)C(O)C1O (stereo partly drawn)
inactive: locus YAL013W, strain DEP1, stronger effect = lower value 1.01 | locus YAL040C, strain CLN3, stronger effect = lower value 1.01 | locus YCL061C, strain MRC1 (second series), stronger effect = lower value 1.01 | locus YDR363W, strain ESC2, stronger effect = lower value 0.977 | locus YER002W, strain NOP16, stronger effect = lower value 1 | locus YGR229C, strain SMI1, stronger effect = lower value 0.994 | locus YJR075W, strain HOC1, stronger effect = lower value 0.984 | locus YNL128W, strain TEP1, stronger effect = lower value 1.01 | locus YNL175C, strain NOP13, stronger effect = lower value 1.02 | locus YNL197C, strain WHI3, stronger effect = lower value 0.986 | locus YNL224C, strain SQS1, stronger effect = lower value 1 | locus YOR083W, strain WHI5 (second series), stronger effect = lower value 1.02 | locus YPL055C, strain LGE1, stronger effect = lower value 0.979 | locus YPL241C, strain CIN2, stronger effect = lower value 1.01
